Assay [1] can be described thus: qHTS assay to identify small molecule antagonists of the glucocorticoid receptor (GR) signaling pathway - cell viability counter screen (AID 720693). Also: nearly all actives have a fitted effect of over 55% in size. On the technique in general: qHTS replaces the single test concentration by a dilution series.
A short description of assay [2]: qHTS assay for identifying genotoxic compounds that show differential cytotoxicity against isogenic chicken DT40 cell lines with known DNA damage response pathways - wild type cell line (AID 743012). Also: nearly all actives have a fitted effect of over 60% in size. Also: potency is read from the fitted curve at half-maximal effect. The essentials: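 Endpoint: CellTiter-Glo luminescence, 30 min RT. Cells: wild type DT40, 300/well. Exposure: compounds in DMSO, 40 h, 37 C/5% CO2, after ~0.5 h pre-incubation.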

Assay [3] can be described thus: qHTS assay for identifying genotoxic compounds that show differential cytotoxicity against isogenic chicken DT40 cell lines with known DNA damage response pathways - Rev3 mutant cell line (AID 743014). Also: nearly all actives have a fitted effect of over 55% in size. Also: potency is read from the fitted curve at half-maximal effect.
The nature of assay [4]: qHTS assay for identifying genotoxic compounds that show differential cytotoxicity against isogenic chicken DT40 cell lines with known DNA damage response pathways - Rad54/Ku70 mutant cell line (AID 743015). Also: nearly all actives have a fitted effect of over 60% in size. Also: potency is read from the fitted curve at half-maximal effect.
Assay [5] in a line: qHTS assay to identify small molecule antagonists of the androgen receptor (AR) signaling pathway - cell viability counter screen (AID 743033; also: nearly all actives have a fitted effect of over 45% in size).
A short description of assay [6]: qHTS assay to identify small molecule antagonists of the androgen receptor (AR) signaling pathway using the MDA cell line - cell viability counter screen (AID 743041; also: nearly all actives have a fitted effect of over 45% in size; also: potency is read from the fitted curve at half-maximal effect). An outline of the steps: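 Using the breast carcinoma line MDA-kb2 AR-luc, test chemicals were co-incubated with R1881 for 16 h; CellTiter-Fluor reagent, added at 15.5 h, provided a fluorescence measure of live cells.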

The target in assay [7] is Androgen receptor (Homo sapiens) (UniProt P10275). The assay is described as follows: qHTS assay to identify small molecule antagonists of the androgen receptor (AR) signaling pathway (AID 743035; active = well fitted inhibition curve with a large enough effect in the signal ratio in the repeat runs, not every such curve was filed as active; the % refers to the signal ratio). An outline of the steps: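 R1881 agonist challenge of a HEK293 UAS-beta-lactamase AR reporter line in the presence of compound (16 h, 37C); signal taken as FRET fluorescence after 2 h with LiveBLAzer B/G substrate at room temperature.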

Assay [8] shares this target. The assay is described as follows: qHTS assay to identify small molecule agonists of the androgen receptor (AR) signaling pathway (AID 743036; active = well fitted activation curve with a large enough effect in the signal ratio in the repeat runs, with a control signal flat, not every such curve was filed as active; the % refers to the signal ratio). The essentials: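 Agonist activity was scored by beta-lactamase reporter fluorescence in stably transfected HEK293 cells exposed to compounds for 16 h at 37C and 5% CO2. Substrate loading took 2 h at room temperature.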
Assay [9] has the same target. The assay is described as follows: qHTS assay to identify small molecule agonists of the androgen receptor (AR) signaling pathway using the MDA cell line (AID 743040; also: nearly all actives have a fitted effect of over 20% in size). An outline of the steps: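 Stable MMTV-luciferase reporter in MDA-kb2 cells; note the promoter carries GR as well as AR response elements. 16 h compound treatment, 37C, 0% CO2; ONE-Glo luminescence endpoint.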

For assay [10] the target is unchanged. The assay is described as follows: qHTS assay to identify small molecule antagonists of the androgen receptor (AR) signaling pathway using the MDA cell line (AID 743042; also: nearly all actives have a fitted effect of over 55% in size). An outline of the steps:
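Antagonist mode: compounds plus R1881 agonist added to MDA-kb2 AR-luc cells, incubated 16 h at 37C. Luciferase reporter luminescence quantified, with multiplexed CellTiter-Fluor readout for cell viability.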

Several values for one entry are separate records, joined by “and”; a condition that tells them apart may be missing. Equal values may be shown once. Records with an inconclusive call do not appear. Where a structure was tested more than once in an assay, its records may differ in their call. Activity calls are given as the source filed them. Unless noted, calls follow the shape of the dose curve; as a rule, active = well fitted curve in the direction sought with a large enough effect in the repeat runs; inconclusive = weak or mixed curves; inactive = no such curve, though single readings can be large; an effect the other way counts as inactive or inconclusive.

Chain of Androgen receptor (Homo sapiens) (P10275 whole entry, looked up): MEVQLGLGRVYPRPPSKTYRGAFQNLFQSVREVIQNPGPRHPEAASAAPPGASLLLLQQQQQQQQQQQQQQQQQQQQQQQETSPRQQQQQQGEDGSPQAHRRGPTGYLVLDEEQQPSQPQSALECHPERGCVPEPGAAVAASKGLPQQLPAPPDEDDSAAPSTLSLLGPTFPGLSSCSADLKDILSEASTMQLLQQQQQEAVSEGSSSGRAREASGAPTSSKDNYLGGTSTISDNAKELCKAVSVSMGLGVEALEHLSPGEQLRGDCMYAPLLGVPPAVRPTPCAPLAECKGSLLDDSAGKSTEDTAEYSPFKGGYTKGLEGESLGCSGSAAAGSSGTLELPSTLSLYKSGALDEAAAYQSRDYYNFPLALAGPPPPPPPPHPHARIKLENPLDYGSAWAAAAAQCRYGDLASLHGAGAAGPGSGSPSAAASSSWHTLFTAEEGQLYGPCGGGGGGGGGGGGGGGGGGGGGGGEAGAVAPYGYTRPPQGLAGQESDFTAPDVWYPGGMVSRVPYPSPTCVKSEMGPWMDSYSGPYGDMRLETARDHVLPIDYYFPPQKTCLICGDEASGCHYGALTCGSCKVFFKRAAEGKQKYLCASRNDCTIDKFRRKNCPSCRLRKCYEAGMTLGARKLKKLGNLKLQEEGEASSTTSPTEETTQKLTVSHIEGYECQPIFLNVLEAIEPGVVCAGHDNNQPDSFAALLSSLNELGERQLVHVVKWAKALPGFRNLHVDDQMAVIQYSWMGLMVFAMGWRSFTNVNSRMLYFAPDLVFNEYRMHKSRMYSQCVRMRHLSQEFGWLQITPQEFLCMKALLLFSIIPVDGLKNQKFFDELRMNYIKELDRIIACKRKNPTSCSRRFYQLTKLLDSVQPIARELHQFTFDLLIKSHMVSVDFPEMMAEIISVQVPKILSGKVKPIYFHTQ

In the case of `CCNC(=S)NCC`, the outcome in [1] and in [5] was inactive. Further, the Potency entry in assay [2], in [3], in [4] and in assay [6] was “inactive” each time.

With `CC(C)(Oc1ccc(CCNC(=O)c2ccc(Cl)cc2)cc1)C(=O)O`, the outcome in assay [1] and in assay [5] was inactive. The Potency entry in assay [2], in [3], in [4] and in [6] was “inactive” each time.

Turning to `c1ccc(Oc2ccccc2)cc1`, the result in [1] and in [5] was inactive. Moreover, the Potency result in assay [2], in assay [3], in [4] and in assay [6] was “inactive” each time.

Consider `CC(C)CC(C)O` (configuration not stated), for which the result in [1] and in assay [5] was inactive. Besides, the Potency result in [2], in assay [4] and in assay [6] was “inactive” throughout. For the same compound, in assay [3], the Potency entry was “inactive and 61.1 µM (active)”.

Regarding `CC(C)CC(=O)CC(C)CC(C)C` (configuration not stated), the result in [1], in [5], in [7] and in assay [10] was inactive. For the same compound, the Potency result in assay [2], in assay [3], in assay [4], in assay [8], in [9] and in assay [6] was “inactive” in each case.

As to `CCCCCC(=O)O`, the result in assay [1], in assay [5], in assay [7] and in assay [10] was inactive. Also, the Potency entry in [2], in assay [3], in assay [4], in [8], in [9] and in assay [6] was “inactive” each time.

As for `CN(C)CCOC(=O)COc1ccc(Cl)cc1`, the compound was called inactive in assay [1] and in assay [5]. Also, the Potency result in assay [2], in assay [3], in [4] and in assay [6] was “inactive” each time.

As to `Cc1ccc(S(=O)(=O)N=C=O)cc1`, the compound was called inactive in assay [1] and in assay [5]. For the same compound, the Potency result in assay [2], in [3], in assay [4] and in assay [6] was “inactive” in each case.

Take `CC(C)c1cccc(C(C)C)c1`: the compound was called inactive in [1] and in assay [5]. Further, the Potency entry in assay [2], in assay [3], in assay [4] and in assay [6] was “inactive” throughout.

On to `CCCCCCCO`, for which the outcome in assay [1] and in [5] was inactive. The Potency entry in assay [2], in assay [3], in [4] and in assay [6] was “inactive” each time.

Regarding `CN/C(=C\[N+](=O)[O-])NCCSCc1csc(CN(C)C)n1`, the result in [1], in [5], in assay [7] and in assay [10] was inactive. The Potency result in [2], in assay [3], in assay [4], in assay [8], in assay [9] and in assay [6] was “inactive” throughout.

In the case of `O=C(O)Cn1c(=O)n(Cc2ccc(Br)cc2F)c(=O)c2ccc(Cl)cc21`, the call in [1], in assay [5] and in assay [10] was inactive. Moreover, the Potency entry in [2], in assay [3], in assay [4], in [9] and in assay [6] was “inactive” each time.

In the case of `COC(=O)CCCC(=O)OC`, the call in assay [1] and in assay [5] was inactive. The Potency result in assay [2], in [3], in [4] and in assay [6] was “inactive” each time.

Take `CC(=O)Oc1ccc(C)cc1`: the call in assay [1], in assay [5], in assay [7] and in [10] was inactive. The Potency entry in [2], in assay [3], in [4], in assay [8], in assay [9] and in assay [6] was “inactive” each time.

As for `CCCCCCCCCCCCCCCCO`, the call in assay [1] and in assay [5] was inactive. The Potency entry in [2], in assay [4] and in [6] was “inactive” in each case. For the same compound, in assay [3], the Potency entry is “inactive and 68.6 µM (active)”.

In the case of `O=C(O)c1ccc(C(=O)O)c(C(=O)O)c1`, the result in assay [1], in [5], in [7] and in assay [10] was inactive. Also, the Potency result in assay [2], in assay [3], in assay [4], in [8], in assay [9] and in [6] was “inactive” throughout.

As to `CC(O)CC(C)(C)O` (configuration not stated), the compound was classed as inactive in assay [1] and in assay [5]. Moreover, the Potency entry in assay [2], in assay [3], in [4] and in assay [6] was “inactive” each time.

Take `O=S(=O)(O)c1ccc(N=Nc2c(O)ccc3cc(S(=O)(=O)O)ccc23)cc1`: the outcome in assay [1] and in [5] was inactive. For the same compound, the Potency result in assay [2], in [3] and in assay [4] was “inactive” each time. In addition, the Potency in assay [6] is 30.8 µM (active) and 27.3 µM (active).

As to `CCCCOC(=O)c1ccc(N)cc1`, the compound was called inactive in assay [1] and in [5]. Moreover, the Potency result in assay [2] is “inactive and 13.5 µM (active)”; in [3], 9.44 µM (active) and 13.5 µM (active); in [4] it was 7.5 µM (active) and 7.59 µM (active). Further, the Potency entry in assay [6] was “inactive”.

On to `CC(=O)OCc1ccccc1`, for which the compound was called inactive in assay [1], in [5], in assay [7] and in assay [10]. Moreover, the Potency entry in assay [2], in [3], in [4], in assay [8], in [9] and in assay [6] was “inactive” each time.

`OCc1cccc(Oc2ccccc2)c1`: the compound was classed as inactive in assay [1], in assay [5] and in assay [10]. The Potency entry in assay [2], in assay [3], in assay [4], in [8], in assay [9] and in assay [6] was “inactive” each time.

Turning to `C=C(C)C(=O)OCC(C)C`, the compound was called inactive in assay [1] and in assay [5]. Moreover, the Potency entry in [2], in assay [3], in assay [4] and in [6] was “inactive” in each case.

`O=C1C(c2[nH]c3ccccc3c2O)=Nc2ccccc21`: the outcome in assay [1] and in assay [5] was inactive. Moreover, the Potency result in assay [2], in assay [3], in assay [4] and in [6] was “inactive” in each case.

For the compound `C=CC(=O)OCCC(=O)O`, the compound was classed as inactive in [1] and in assay [5]. For the same compound, the Potency entry in [2], in assay [3], in assay [4] and in assay [6] was “inactive” each time.

In the case of `CC(C)=CCl`, the call in [1] and in assay [5] was inactive. Further, the Potency entry in assay [2], in [4] and in assay [6] was “inactive” each time. Also, the Potency in assay [3] was 34.8 µM (active) and inactive.

With `COCCCN`, the compound was called inactive in assay [1] and in [5]. The Potency result in [2], in [3], in assay [4] and in assay [6] was “inactive” throughout.

In the case of `CCc1ccccc1CC`, the compound was called inactive in assay [1] and in assay [5]. In addition, the Potency entry in assay [2], in assay [3], in assay [4] and in [6] was “inactive” each time.

In the case of `C=C(C)CNCC`, the result in assay [1] and in assay [5] was inactive. For the same compound, the Potency result in [2], in [3], in assay [4] and in assay [6] was “inactive” each time.

Take `COC(=O)c1cccnc1`: the compound was called inactive in assay [1], in assay [5], in assay [7] and in assay [10]. The Potency entry in assay [2], in assay [3], in [4], in assay [8], in [9] and in assay [6] was “inactive” each time.

The record behind these values is PubChem BioAssay (Tox21).
